The values below come from PubChem BioAssay AID624464 (National Center for Advancing Translational Sciences (NCATS), 2012).

Hit rate of the full screen: of about 360,000 compounds, about 810 (0.23%) were called active. Cut-off read from the data, not from the text of the source: active = potentiation above about 50%; inconclusive = mostly about 30% to 49%; inactive = weaker than that. The sample as a whole holds a higher share of actives than the screen did.

D(2) dopamine receptor (Homo sapiens), sequence (P14416 whole entry, looked up): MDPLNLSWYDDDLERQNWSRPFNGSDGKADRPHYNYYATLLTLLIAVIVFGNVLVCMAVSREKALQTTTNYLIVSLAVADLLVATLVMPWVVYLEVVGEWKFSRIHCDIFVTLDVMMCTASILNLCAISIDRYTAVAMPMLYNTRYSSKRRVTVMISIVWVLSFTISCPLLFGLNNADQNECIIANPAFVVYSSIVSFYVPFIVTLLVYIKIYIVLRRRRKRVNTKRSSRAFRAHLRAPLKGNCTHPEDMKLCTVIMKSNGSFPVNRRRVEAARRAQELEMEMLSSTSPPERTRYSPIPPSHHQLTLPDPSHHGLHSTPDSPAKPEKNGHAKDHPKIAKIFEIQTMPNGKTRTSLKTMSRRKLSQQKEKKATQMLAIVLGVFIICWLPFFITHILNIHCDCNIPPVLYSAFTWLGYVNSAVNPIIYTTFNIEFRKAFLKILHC

This assay concerns the target D(2) dopamine receptor (Homo sapiens) (UniProt P14416). Description: Beta-Arrestin HTS for Positive Allosteric Modulators of the Human D2 Dopamine Receptor: Potentiators. Particulars: DiscoveRx D2 beta-arrestin cells, luminescence, 90 min; stronger effect = higher value; 100% = 57 uM dopamine signal. From the text: There is great interest in identifying small molecule ligands for G-protein coupled receptors (GPCRs) as nearly 50% of all FDA-approved drugs target these important receptor proteins. […] Amongst the dopamine receptors (DARs), the D2 is arguably one of the most validated drug targets in neurology and psychiatry. For instance, all receptor-based antiparkinsonian drugs primarily work via stimulating the D2 DAR, whereas all FDA-approved antipsychotic agents are antagonists of this receptor. The D2 DAR is also therapeutically targeted in other disorders such as restless legs syndrome, tardive dyskinesia, Tourette's syndrome, and hyperprolactinemia.
To this end, a miniaturized qHTS screen was developed to be screened against the Molecular Libraries Small Molecule Repository (MLSMR). This assay seeks to identify potentiators against the D2 DAR.
NIH Molecular Libraries Probe Production Network [MLPCN]
NIH Chemical Genomics Center [NCGC]
PI Name: David Sibley, National Institutes of Neurological Disorders and Stroke
DiscoveRx D2 cells were thawed from frozen stock and seeded at 2,100 cells/ 3 uL/well media (DiscoveRx Plating Reagent 2) with MultiDrop Combi dispenser (Thermo Scientific, Logan, UT) onto white tissue culture treated 1536-well Aurora plates (Brooks Automation, Chelmsford, MA) and allowed to attach overnight at 37 deg C, 5% CO2. Next, 23 nL/well of compound solutions in DMSO were added with a pintool transfer (Kalypsis, San Diego, CA). As the positive control, 1 uL/well dopamine (EC100, 57 uM final concentration) diluted in buffer (HBSS + 10 mM HEPES + SMB + 0.1 %Tween-20) was dispensed to 1 column of each plate. EC20 (Dopamine at 50 nM final concentration) was dispensed to the rest of the plate except columns 1 &2 which were used as negative control (EC=0, buffer only), 1 uL/well as well. The cells were stimulated by compounds and dopamine for 90 minutes at 37 deg C, 5% CO2, after which 1.5 uL/well of DiscoveRx detection reagent was added with BioRAPTR FRD dispenser. The detection reagent was prepared by mixing of Galacton Star Substrate, Emerald II solution and PathHunter buffer (supplied by the assay kit) together at 1:5:19 proportion accordingly just prior to dispensing. The plates were incubated at ambient temperature for 1 hour and then the luminescent signal was read on ViewLux plate reader (PerkinElmer, Waltham, MA).
Turning to `CCOC(=O)c1cc2c(=O)[nH]c(C(Cl)(Cl)Cl)nc2o1`, the potentiation was 7.93% (inactive). Regarding `CC1(C)CCSC(/C=C/c2ccccc2)=N1`, the potentiation was -38.8% (inactive).

For `COc1cccc(N(CC(=O)NCc2ccccc2)C(=O)CCC(=O)Nc2nccs2)c1`, the potentiation was -2.58% (inactive).

`CC(=O)N1CCN(c2ccccc2NC(=S)NC(=O)c2cc3ccccc3o2)CC1`: the potentiation was 1.52% (inactive). In the case of `CC1C=CCC2C(=O)N(c3cccc(C(=O)N4CCCCCC4)c3)C(=O)C12` (stereo not drawn) it was -12.1% (inactive). On to `O=C1C=C(c2cccc(Br)c2)C[C@@H](c2ccc(F)cc2)C1`, for which the potentiation is -7.26% (inactive).

For `CCOC(=O)C1C(c2ccc(O)cc2)NC(=O)NC1(O)C(F)(F)F` (stereo not drawn), the potentiation was -0.717% (inactive). With `Cc1ccc2c(c1)C(O)(CC(=O)c1cccnc1)C(=O)N2` (stereo not drawn), the potentiation was -30% (inactive). On to `Cc1ccc(NC(=O)CN(C)S(=O)(=O)c2cnc[nH]2)cc1C`, for which the potentiation was -13% (inactive). In the case of `N/C(=N\OC(=O)N1c2ccccc2Sc2ccccc21)c1ccc(Br)cc1`, the potentiation is 86.3% (active). As to `Cc1ccc(S(=O)(=O)NCCc2nnc3ccc(SCc4cccnc4)nn23)cc1`, the potentiation was -34.2% (inactive). Regarding `COCCn1c(=NC(=O)c2ccccc2[N+](=O)[O-])sc2cc(S(C)(=O)=O)ccc21`, the potentiation was 74.4% (active). Take `COc1cccc(CNC(=O)Cn2c(=O)oc3cc(S(=O)(=O)N4CCCCC4)ccc32)c1`: the potentiation was -3.62% (inactive).

For `CNc1cnc(-c2cc(OC)c(OC)c(OC)c2)cn1`, the potentiation is 0.325% (inactive). With `COc1ccc(O)c(C(=O)c2cnc3onc(C(C)C)c3c2)c1`, the potentiation was 54.9% (active).

On to `CN(Cc1ccccc1)C(=O)COC(=O)/C=C/c1ccc2c(c1)OCO2`, for which the potentiation was -10.6% (inactive). `Cc1ccc(Cc2c(-c3ccco3)nc3ccc(Cl)cn23)cc1`: the potentiation is -4.9% (inactive). On to `CCCN(CCc1ccccc1)C1CCc2c(O)cccc2C1` (stereo not drawn), for which the potentiation was 99% (active). As to `COc1cccc(-c2cnc(OC(C)(C)C)nc2OC(C)(C)C)c1`, the potentiation is -5.2% (inactive). As for `CC(C)(C)S(=O)N1Cc2cc(C(=O)NCCCN3CCOCC3)nc(-c3cccc(-c4cc5ccccc5o4)c3)c2[C@H]1CCO` (stereo partly drawn), the potentiation is -2.56% (inactive).

With `Cc1c2cn[nH]c(=O)c2c(C)n1Cc1ccc(F)cc1`, the potentiation was -5.05% (inactive). As for `N#C/C(=C\C1=C(N2CCOCC2)C(=C\c2ccccc2)/CC1)C(=O)Nc1ccccc1F`, the potentiation was -1.9% (inactive). `N#C/C(=C\c1ccccc1C(F)(F)F)C(=O)Nc1ccccc1F`: the potentiation was 57.7% (active). As for `CCOc1ccc(N2C(=O)CC(N(O)c3ccccc3)C2=O)cc1` (stereo not drawn), the potentiation is 51.5% (active). Turning to `O=C(COC(=O)c1cc(-c2cccs2)nn1-c1ccccc1)Nc1cc([N+](=O)[O-])ccc1Cl`, the potentiation is -0.407% (inactive). Turning to `CC(C)(C)N1C(=O)c2c(C(=O)OCc3ccccc3)[nH]c(-c3ccccc3)c2C1=O`, the potentiation is -2.35% (inactive). In the case of `COc1cc(C(=S)N2CCOCC2)cc(OC)c1OC(=O)c1ccc([N+](=O)[O-])cc1[N+](=O)[O-]`, the potentiation was 136% (active). `COc1ccc(N(CC(=O)NC2CCCCC2)C(=O)CNC(=O)c2ccco2)c(OC)c1`: the potentiation is -8.59% (inactive). On to `Cc1ccc(-c2cn3cc(C)ccc3n2)cc1`, for which the potentiation is 6.89% (inactive). In the case of `CSc1ncnc2c1ncn2CCCNCc1cccs1` it was 0.128% (inactive). On to `O=C(Nc1cc(F)ccc1F)c1ccc2c(=O)n3c(nc2c1)CCC3`, for which the potentiation is -9.48% (inactive). For the compound `CC(C)c1ccc(NC(=O)COC(=O)c2ccc(CN3CCCC3=O)cc2)cc1`, the potentiation is 0.762% (inactive). Consider `CCCCC(=O)Nc1nnc(S(=O)(=O)N(C)Cc2ccco2)s1`, for which the potentiation is -7.89% (inactive).

As for `CC(C)c1ccc(Nc2ncccc2C#N)cc1`, the potentiation is -6.55% (inactive). On to `Cc1cccc(CNC(=O)c2sc(=O)n(Cc3ccccc3C)c2C)c1`, for which the potentiation is -5.51% (inactive). In the case of `Cc1csc(NC(=O)C2CCCN2C(=O)OCC(C)C)n1` (stereo not drawn) it was -5.09% (inactive); in that of `COc1ccc(CN(C(=O)CSc2nnc(-c3ccc(OC)c(OC)c3)o2)c2ccc(F)cc2)cc1`, -14.5% (inactive); in that of `CNC(=O)/C(C#N)=C/c1c(F)cccc1Cl`, 21.1% (inactive). For the compound `NC(Cc1ccc(F)cc1)c1csc(Nc2nncc3ccccc23)n1` (stereo not drawn), the potentiation was 0.276% (inactive). As to `COc1ccc(CCNCc2c(-c3ccccc3)n(C)c3ccccc23)cc1`, the potentiation was -20.4% (inactive). In the case of `COc1ccc(S(=O)(=O)N2CCN(CC(=O)N3CCOCC3)CC2)cc1OC`, the potentiation was -5.65% (inactive). As to `Cc1ccc(S(=O)(=O)n2cccc2CO)cc1`, the potentiation was -0.194% (inactive).

As to `CCOC(=O)CSc1nc2ccc(C)cc2n2cnnc12`, the potentiation was 0.488% (inactive).

Turning to `COc1ccccc1CNC(=O)c1cc(-c2cc(Cl)ccc2C)n[nH]1`, the potentiation was -2.11% (inactive). Turning to `O=C1CSC(c2cccc(F)c2)N1c1ccc(O)cc1` (stereo not drawn), the potentiation is -4.16% (inactive). As for `CS(=O)(=O)c1sc(C(=O)NC(=S)Nc2ccc(OC(F)(F)F)cc2)c2c1C=CCC2`, the potentiation is -5.92% (inactive). For `Nc1ccc(-n2nncc2-c2ccco2)cc1` the value was -3.62% (inactive); for `C=CCn1c2c(c3ccccc31)CCC2`, -5.75% (inactive); for `O=C(NCCc1nnc2ccc(SCC(=O)N3CCOCC3)nn12)c1ccccc1`, 1.02% (inactive). In the case of `O=C(CC(CC(=O)c1ccccc1)c1ccco1)c1ccccc1`, the potentiation is -4.42% (inactive). With `Cc1ccc(S(=O)(=O)N2CCN(C(=O)c3cc(S(=O)(=O)N4CCOCC4)ccc3F)CC2)cc1`, the potentiation was 0.45% (inactive). For `CC(C)Cc1nnc(NC(=O)CCC(=O)Nc2ccc3cn[nH]c3c2)s1` the value was -12.9% (inactive); for `OCC[C@H]1C[C@@H](O)[C@H](O)[C@@]2(OCCc3ccccc32)O1`, -8.36% (inactive); for `CCN(c1cccc(C)c1)S(=O)(=O)c1ccc(-c2coc(C)n2)cc1`, -22% (inactive). For `CC(Oc1cccc(Cl)c1)C(=O)NC1CC(C)(C)NC(C)(C)C1` (stereo not drawn), the potentiation was -22.7% (inactive). Regarding `O=C1NC(=O)C(c2ccc(Cl)cc2)N1` (stereo not drawn), the potentiation was -7.09% (inactive).

`CC(C)(C)N(Cc1ccccc1)C(=O)COC(=O)CCc1c[nH]c2ccccc12`: the potentiation is 10.1% (inactive). Consider `CC(C)CCNC(=O)c1cccnc1Sc1ccccc1`, for which the potentiation is -21.6% (inactive). For `CCC(C)CCN1CCN=C1N(C)C` (stereo not drawn) the value was -8.79% (inactive).

In the case of `O=C(Cc1ccc(S(=O)(=O)N2CCOCC2)s1)N1CCN(c2ccc(C(F)(F)F)cc2[N+](=O)[O-])CC1`, the potentiation was -0.0198% (inactive). In the case of `O=C1Oc2ccccc2C(=O)/C1=C/c1ccccc1O` it was 1.41% (inactive). On to `Cc1cc(C)n(CC(=O)Nc2ccc([N+](=O)[O-])cc2)n1`, for which the potentiation is 70.7% (active).

For the compound `CC(C)(C)S(=O)(=O)c1ccccc1-c1noc(-c2ccccc2)c1C(N)=O`, the potentiation was -4.58% (inactive). Consider `Cc1cc(C)cc(C(=O)N(CCc2ccccc2)C2=CC3CCC(C2)N3C)c1` (stereo not drawn), for which the potentiation is -8.31% (inactive). For `COc1ccc(-c2onc3ccc(C(C)=O)cc23)cc1` the value was 28% (inactive).

Consider `Cc1nn(C)c(C)c1S(=O)(=O)N1CCc2ccccc21`, for which the potentiation was 3.69% (inactive). For the compound `CCCc1cc(=O)[nH]c2nnc(SCC(=O)Nc3nnc(SCC)s3)n12`, the potentiation is -13.8% (inactive). `Cc1ccc(CN(N=Nc2nonc2N)c2nonc2N)c(C)c1`: the potentiation was 25.8% (inactive). For `Cc1occc(=O)c1OCc1c(Cl)cccc1Cl` the value was -9.29% (inactive); for `N/C(=N\OC(=O)c1ccc2c(c1)OCO2)c1ccc(Br)cc1`, 24.5% (inactive). As for `CN(CC(=O)Nc1ccccc1Cl)C(=O)c1ccccc1SCC(=O)N1CCCC1`, the potentiation is -9.34% (inactive). Take `CCOc1ccc(OCC(=O)OC(C)C(=O)NC2CCCCC2C)cc1` (stereo not drawn): the potentiation is -13.2% (inactive). Turning to `Cn1cc(/C=C/C(=O)N2CCCC(C(=O)c3ccc(C(F)(F)F)cc3)C2)cn1` (stereo not drawn), the potentiation is -1.59% (inactive). For `Cc1c(C=O)c2ccccn2c1C(=O)c1ccncc1` the value was 13.6% (inactive); for `COc1ccc(-c2csc(C(O)c3cccc(Cl)c3)n2)cn1` (stereo not drawn), -10.4% (inactive); for `CN(C)S(=O)(=O)c1ccc(N2CCCC2)c(C(=O)NCc2ccccc2)c1`, -8.01% (inactive). In the case of `C=CCSc1ccc(S(=O)(=O)N2CCN(C)CC2)cn1`, the potentiation was -3.17% (inactive).

With `COC(=O)CNC(=O)c1ccccc1[N+](=O)[O-]`, the potentiation is -2.49% (inactive). `O=C(NCc1ccccc1)C(c1ccccc1)N(C(=O)c1csnn1)c1ccc(F)cc1` (stereo not drawn): the potentiation is 0.0815% (inactive). As for `CCOc1ccc(N2C(=O)CC(N(CCc3ccc(OC)c(OC)c3)C(=S)Nc3ccccc3)C2=O)cc1` (stereo not drawn), the potentiation is -3.21% (inactive). With `N#Cc1cccc(CSc2nnc(CCCO)n2-c2ccccc2)c1`, the potentiation is -7.69% (inactive).

As to `O=C(NC(C(=O)NCCN1CCOCC1)C12CC3CC(CC(C3)C1)C2)C1CCCCC1` (stereo not drawn), the potentiation was -3.19% (inactive). As for `CCN(CC)CCCC(C)n1c2nc(=O)[nH]c(=O)c-2nc2cc(Cl)ccc21` (stereo not drawn), the potentiation was 80.2% (active). Consider `CSc1ncnc2c1ncn2CC(=O)C1CCC2C3CCC4=CC(=O)CCC4(C)C3CCC12C` (stereo not drawn), for which the potentiation was -2.03% (inactive).

As to `CC1(C)CC(=O)C=C(NCCN2CCNCC2)C1`, the potentiation is -7.29% (inactive). Regarding `O=C(CCNS(=O)(=O)c1ccccc1C(F)(F)F)Nc1ccncc1`, the potentiation was 0.0096% (inactive).

With `COCCNC(=O)C1CCN(C(=O)C2CC(=O)N(c3ccc(C)cc3)C2)CC1` (stereo not drawn), the potentiation is -6.43% (inactive).

On to `CCCC(=O)N1CCC1(C)C(=O)NCc1ccc(C(C)C)cc1` (stereo not drawn), for which the potentiation was -0.154% (inactive).
